# A number with no mark means an inactive call.
# Legend:
# [1] = tested on: Sporothrix brasiliensis CBS 133006; assay: growth inhibition relative to untreated control; higher = more growth inhibition (more antifungal activity), active = 80 or more; extreme values may be limits of the assay; conditions: 1 µM; 48 h
# Procedure, shortened: (§1)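 The reported figure is percent growth inhibition relative to untreated cells, from quadruplicate runs. Yeast-form cells of the reference isolates at 1 x 10^5 CFU/ml were exposed to library compounds at a final 1 μM for 48 h at 35°C in 5% CO2, and growth was assessed by microscopy and spectrophotometric readings.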
# [2] = tested on: Sporothrix schenckii ATCC 32286; assay: as above; conditions: 1 µM; 48 h
# Procedure, shortened: as §1
SMILES,growth inhibition [1],growth inhibition [2]
O=C(NCCN1CCCC1)c1cc(NCCN2CCOCC2)nc2ccc(Cl)cc12,4.5%,0%
CC(C)(C)OC(=O)N1CCN(c2cc(-c3ccc(Oc4ccccc4)cc3)n[nH]2)CC1,10.5%,0%
CCc1ccc([C@@H]2C[C@H](C(F)(F)F)n3ncc(C(=O)NCc4ccc(OC)cc4)c3N2)cc1,15.5%,12.2%
Cc1noc(C)c1COc1cccc(C(=O)N=c2[nH]cccc2C)c1,0%,8.25%
CCc1nc2ccc(C(=O)NCc3ccc4c(c3)OCO4)cn2c1N(C)Cc1cccs1,7%,2.75%
CNC(=O)C1Cc2c([nH]c3cc(Cl)ccc23)C2(CCN(CCc3ccccc3)CC2)N1 (stereo not given),10.8%,0%
CC(C)=CCC/C(C)=C/CNCCNC1C2CC3CC(C2)CC1C3 (stereo not given),44.2%,22.2%
CCOc1ccc2cc(-c3nn(CC4CCN(C)CC4)c4ncnc(N)c34)ccc2c1,1.75%,15.8%
Cc1cccc(-c2nc(Nc3ccncn3)c3sccc3n2)n1,1%,9.75%
CCOc1ccc(OCC(=O)Nc2cc(C)cc(C)c2)cc1,12.2%,18%
O=C(C(Cc1c[nH]c2ccccc12)NS(=O)(=O)c1ccc(Cl)cc1)N1CCCCC1 (stereo not given),5.75%,4%
COc1ccc(-c2cnc3cnc(-c4cccc(OC(C)C)c4)cn23)cc1,10.2%,12%
COc1cc(C(F)(F)F)nc2ccc(C)c(N)c12,6.75%,14.5%
CCCNC(=O)N1CCC2(CC1)CC(=O)c1cc(C)ccc1O2,2.25%,2.25%
O=C(CCC1CCCCC1)Nc1cccc(-c2nnc(-c3ccco3)o2)c1,2.5%,2.5%
Nc1nccc2ccc(Oc3ccncc3)cc12,9.25%,14.2%
COc1cccc(-n2nnnc2S(C)(=O)=O)c1,0%,22.8%
COC(=O)c1cccc2oc(-c3cccc(OC)c3NC(=O)c3cc(-c4ccccc4)on3)nc12,7.5%,0%
O=C(Nc1nnc(S)s1)c1cc(Br)ccc1Cl,6.75%,4%
CCN(CC)S(=O)(=O)c1ccc(Cl)c(C(=O)Nc2ccc3nc(C)sc3c2)c1,0.5%,9.75%
CC(=O)OCC1OC([S-])C(OC(C)=O)C(OC(C)=O)C1OC(C)=O.CCP(CC)CC.[Au+] (stereo not given),25.5%,55%
CC(=O)Oc1ccccc1C(=O)Nc1ncc([N+](=O)[O-])s1,3.5%,14%
c1ccc(-c2nc(NC3CCCCC3)cc(C3CC3)n2)nc1,16.8%,38.2%
CNc1nnc(Sc2cnn(-c3ccccc3)c(=O)c2Cl)s1,6%,0%
Cc1noc(C)c1C(=O)N1CCCC(c2[nH]c3c(C)cccc3c2-c2ccncc2)C1 (stereo not given),7.5%,14%

SMILES,growth inhibition [1],growth inhibition [2]
COc1cc(C2=NCCN2)ccc1-c1cn(-c2cccc(C3=NCCN3)c2)nn1,14%,1.25%
c1ccc(Oc2ccc(-c3cc(C4CCOCC4)[nH]n3)cc2)cc1,3%,2.75%
C[C@H]1c2cccc(O)c2C(=O)C2=C(O)[C@]3(O)C(=O)C(C(N)=O)=C(O)[C@@H](N(C)C)[C@@H]3[C@@H](O)[C@@H]21,9.12%,10.5%
Nc1ccc(C(=O)Nc2ccc(-c3nc4ccccc4o3)cc2)cc1,5.5%,0%
CC(=O)N(CCN(C(=O)c1ccc(F)cc1)c1ccccc1)c1ccccc1,13%,0%
Brc1cncc(-c2cc(NCCCn3ccnc3)nc(-c3ccccc3)n2)c1,22%,3.5%
O=C(C1CCCCC1)N1CC(=O)N2CCc3ccccc3C2C1 (stereo not given),2.25%,10.2%
O=C1[C@@H](Oc2ccccc2)[C@@H](c2ccc(Cl)cc2)N1CCn1cnc2c(NCc3ccccc3)ncnc21,14%,17.8%
CNC(=O)c1cc(S(=O)(=O)N2CCN(c3ccccn3)CC2)cs1,0%,18.2%
C[C@H](C(N)=O)N1CCCC[C@@H]1c1ccc(OCc2cccc(F)c2)cc1,0%,2%
O=C(Nc1cccc(-c2ccc(NCCCN3CCCC3)nc2)c1)c1ccccc1,14.8%,6%
COc1ccccc1C(C)NCC(=O)Nc1cc(C(F)(F)F)ccc1Cl (stereo not given),9.75%,0%
CNC1C(OC2C(OC3C(O)C(O)C(N=C(N)N)C(O)C3N=C(N)N)OC(C)C2(O)C=O)OC(CO)C(O)C1O (stereo not given),6%,0%
O=C(NC1CC1)c1ccc(N2CCC(Cc3ccccc3)CC2)nc1,6.5%,19.8%
CCC(C)NC(=O)c1ccc(NC(=O)C2(c3ccccc3)CCCC2)cc1 (stereo not given),5.5%,4.25%
CC(C)(C)OC(=O)N1CCC(Cn2nc(-c3cnc4ccccc4c3)c3c(N)ncnc32)CC1,21.2%,4.5%
CCn1ncc2c(NC3CCOCC3)c(CNC(=O)c3ccnn3C)c(C)nc21,4.25%,0%
Cc1c[nH]c(CCNC(=O)c2cc(-c3ccc(Cl)cc3)cs2)n1,4%,0%
O=C(NCCc1ccn(-c2ccccc2)n1)C1CCCCC1,11.5%,6.25%
O=C(NCc1ccco1)N1CCN(Cc2ccc(Cl)s2)CC1,0%,0.25%
CS(=O)(=O)N1CCC(CCn2nc(Cc3cccc4ccccc34)c3c(N)ncnc32)CC1,5.5%,14%
CC(C)C(Oc1cccc2ccccc12)C(=O)O (stereo not given),23.2%,4.25%
CC(C)(C)n1nc(-c2ccccc2)c2c(N)ncnc21,0%,9%
Nc1ncnc2c1ncn2C[C@@H](O)[C@@H](O)C(=O)O,5%,11.8%
CCCCS(=O)(=O)Nc1ccc2cnn(C)c2c1,4.75%,1.75%

# Source: the supplement of paper PMC7556523
